What all share (experiment): Cytotoxic Profiling of Annotated Libraries Using Quantitative High-Throughput Screening (AID 1296008); also: nearly all actives have a fitted effect of over 60% in size
What all share (conditions): Five cell lines viability, CellTiter-Glo ATP luminescence, 48-72 h; max response: stronger effect = lower value

The test system of one test is HEK293. The gist of the method: (§1)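 Compounds were pin-transferred onto cells and incubated 48 or 72 hr at 37 degree Celsius, 95% humidity. CellTiter-Glo was added, plates sat 10 min at room temperature, then ATP-coupled luminescence was imaged as the viability read-out.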
A further test concerns HaCat. In outline:
as §1

The next test deals with KB-3-1. The gist of the method: as §1
For another test, the system named is NIH3T3. In outline: as §1

Molecules are shown by their SMILES. Records with an inconclusive call do not appear. Values without a mark were called inactive. Calls of active or inactive are those of the source. Calls follow the shape of the dose curve; as a rule, active = well fitted inhibition curve with a large enough effect; inconclusive = small, poorly fitted or top-dose-only effect; inactive = flat fitted curve, though single readings scatter. *1 amine or outer side, *2 acyl side, *3 side chain or, on linkers, in order; H or OH if unused. Where a SMILES comes first, the peptide text is derived from it. [ ]: non-standard residue; d: D form. X4 = CC(C)=CCc1cc(C(O)C(N[*:1])C(=O)[*:2])ccc1O
% is scaled to controls: 0 for no effect and ±100 for the full control effect; potency is read from the fitted curve at half-maximal effect.

`CC(=O)OC1C(O)CC2(C)C(CCC(C)C23Cc2c(O)cc(CO)c(C=O)c2O3)C1(C)C` (centres undefined): the max response was -11.5% in the test with HEK293, -3.73% in the test on HaCat and 6.45% in the test on KB-3-1. Further, in the test with NIH3T3, the outcome was inactive.
In the case of `CO[C@H]1C[C@@H]2CC[C@@H](C)[C@@](O)(O2)C(=O)C(=O)N2CCCC[C@H]2C(=O)O[C@H]([C@H](C)C[C@H]2CC[C@@H](OP(C)(C)=O)[C@H](OC)C2)CC(=O)[C@H](C)/C=C(\C)[C@@H](O)[C@@H](OC)C(=O)[C@H](C)C[C@H](C)/C=C/C=C/C=C/1C`, the Potency in the test on HEK293 is 0.0064 µM (active). Moreover, the max response with HaCat was -3.04%; in the test on KB-3-1 it was 4.5%; with NIH3T3 it was -2.54%.
Turning to `CCCCC1CCN(CCCC(=O)c2ccccc2C)CC1`, the Potency in the test on HEK293 was 16.4 µM (active). For the same compound, the results for the max response in the test on HaCat, in the test with KB-3-1 and in the test with NIH3T3 were -61.6%, -21.4% and -22.9%, respectively.
On to `C=C(F)c1sc(CNCCCNc2cc(=O)c3ccccc3[nH]2)c(C)c1Br`, for which the Potency in the test with HEK293 was 6.51 µM (active); in the test with KB-3-1, 16.4 µM (active). Also, the max response in the test with HaCat is -0.153%; with NIH3T3, -1.77%.
In the case of `C[C@@H]1O[C@@H](O[C@H]2[C@H](O)[C@@H](O)[C@H](O[C@H]3[C@H](O[C@H]4CC[C@@]5(C)C(=CC[C@@H]6C5CC[C@]5(C)[C@@H]7[C@H](C[C@@H]65)O[C@]5(CC[C@@](C)(CO[C@@H]6O[C@H](CO)[C@@H](O)[C@H](O)[C@H]6O)O5)[C@H]7C)C4)O[C@H](CO)[C@@H](O)[C@@H]3O)O[C@@H]2CO)[C@H](O)[C@H](O)[C@H]1O` (some centres undefined), the results for the Potency in the test with HEK293 and in the test on KB-3-1 were 1.23 µM (active) and 0.778 µM (active), respectively. For the same compound, the max response with HaCat was -8.19%.
In the case of `CC(Cc1cc2c(c(C(N)=O)c1)N(CCCO)CC2)NCCOc1ccccc1OCC(F)(F)F` (centres undefined), the Potency in the test on HEK293 was 23.1 µM (active). Besides, the max response was 2.13% in the test with HaCat, -19.6% in the test on KB-3-1 and 2.09% in the test on NIH3T3.
On to `C=CC(=O)Nc1cc(Nc2ncc(Cl)c(-c3c[nH]c4ccccc34)n2)c(OC)cc1N(C)CCN(C)C`, for which the Potency with HEK293 was 2.06 µM (active); in the test on HaCat, 0.58 µM (active); in the test with KB-3-1, 4.11 µM (active); in the test on NIH3T3, 5.8 µM (active).
As for `O=C1CCC(c2ccccc2)(C2CCN(Cc3ccc(I)cc3)CC2)C(=O)N1` (centres undefined), the Potency in the test on HEK293 is 18.4 µM (active). For the same compound, the max response is -3.49% with HaCat and -7.17% with KB-3-1.
On to `C=C(CCC1=C(C)[C@H]2[C@H](CC3[C@@H]4CC=C5C[C@@H](O)C[C@@H](O)[C@]5(C)C4[C@H](O)C[C@@]32C)O1)CO[C@@H]1O[C@H](CO)[C@@H](O)[C@H](O)[C@H]1O` (some centres undefined), for which the Potency with HEK293 is 1.37 µM (active); with HaCat, 4.32 µM (active); in the test on KB-3-1, 1.72 µM (active). The max response in the test on NIH3T3 was 0.743%.
As to `NC1CCC(Nc2cc(-c3cccc(NCc4cccc(F)c4)n3)c(Cl)cn2)CC1` (centres undefined), the Potency in the test on HEK293 is 0.259 µM (active); in the test on HaCat, 1.03 µM (active); in the test on KB-3-1 it was 0.366 µM (active); with NIH3T3, 1.16 µM (active).
`COc1ccc(C2=N[C@@H](c3ccc(Cl)cc3)[C@@H](c3ccc(Cl)cc3)N2C(=O)N2CCNC(=O)C2)c(OC(C)C)c1`: the max response in the test on HEK293 is -29%; in the test on HaCat, -13.8%; in the test on KB-3-1 it was 6.36%.
Consider `CCN1CCN(Cc2ccc(NC(=O)c3ccc(C)c(/C=C/c4cnc5[nH]ccc5c4OC)c3)cc2C(F)(F)F)CC1`, for which the Potency in the test with HEK293 is 1.46 µM (active); in the test with HaCat, 5.8 µM (active); in the test with KB-3-1, 18.4 µM (active); in the test with NIH3T3 it was 5.17 µM (active).
As to `CCCNc1ccc2ncc(-c3ccc4[nH]ncc4c3)n2n1`, the Potency in the test with HEK293 was 1.64 µM (active); with HaCat it was 0.411 µM (active); in the test with KB-3-1 it was 1.3 µM (active); in the test with NIH3T3 it was 3.26 µM (active).
As to `CC(C)c1cc(CNc2nc(Nc3cc(C4CC4)[nH]n3)cc(N3CCN(C)CC3)n2)on1`, the Potency in the test on HEK293 was 1.3 µM (active); in the test on HaCat, 2.31 µM (active); in the test on KB-3-1, 0.146 µM (active); with NIH3T3, 0.461 µM (active).
With `CC(C)=CCc1cc(C(O)C2NC(=O)CNC(=O)C(Cc3c[nH]c4ccccc34)NC(=O)C3CCCN3C(=O)CNC(=O)C(C(C)C)NC(=O)CNC2=O)ccc1O` (centres undefined) (cyclo(G[X4]GVGPW); configuration not given here), the max response in the test on HEK293 was -8.38%; in the test on HaCat, -16.9%; in the test on KB-3-1 it was 5.04%. In addition, in the test on NIH3T3, the compound was called inactive.
For `CC1(C)CCC(C)(C)c2cc(C3(c4ccc(C(=O)O)cc4)OCCO3)ccc21`, the figures for the max response in the test on HEK293, in the test with KB-3-1 and in the test with NIH3T3 were -82.5%, 9.31% and -24.2%, respectively. Also, in the test on HaCat, the call was inactive.
As to `C[C@H](CCC(=O)O)[C@H]1CC[C@H]2[C@@H]3C[C@H](O)[C@@H]4C[C@H](O)CC[C@]4(C)[C@H]3CC[C@]12C`, in the test with HEK293, the max response is 0.0594%. Further, the compound was called inactive with HaCat, in the test with KB-3-1 and in the test on NIH3T3.
As for `CC(=O)O[C@@H]1CC(C)=C2[C@H]1[C@H](C)CC[C@H]2/C=C(\C)C(=O)O`, the max response with HEK293 is -2.45%; with HaCat it was -15.4%; in the test with KB-3-1, 7.61%; in the test on NIH3T3, -9.33%.

The values are drawn from PubChem BioAssay (NCATS).
